Reference: PubChem BioAssay AID588398 (Broad Institute, 2011)
In all, about 1,200 compounds went through this assay and about 110 (9.2%) were called active. Roughly 8% stayed inconclusive and do not appear here.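 The calls were made as follows: active = pathway reporter half-maximal dose under half the control reporter's, or control reporter unaffected while pathway reporter is inhibited; inconclusive = either signal flat at 30 to 70% inhibition or poorly fitted; inactive = the rest.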 These entries were drawn from the full list. Potency and affinity values are given separately.

Test: LMP1 TES1 pathway selectivity over dsRED control – imaging, HEK293T, dual-color eGFP/dsRED, cherry-picks, selectivity assay for LMP1 NF-kB inhibitor project, dose response (AID 588398);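 also: 0% = median of neutral control wells and -100% = median of MG132 positive control wells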
Settings: 48 h; HEK293T Tet-On dsRED counter-screen channel, at 19.5 µM (top of the series); activity change, negative = inhibition: at the top concentration

Row | SMILES | activity change, negative = inhibition
1 | CC1CC(C)CN(S(=O)(=O)c2ccc(NC(=O)CCN3C(=O)C4CC=CCC4C3=O)cc2)C1 (stereo unspecified) | -14% (inactive)
2 | CCN(CC)S(=O)(=O)c1cccc(-n2c(O)c(C=Nc3ccccc3C(=O)O)c3ccccc3c2=O)c1 | 13.8% (inactive)
3 | Cc1ccc(CN2C(=O)CCC2C(=O)NCCCN2CCC(C)CC2)cc1 (stereo unspecified) | 8.48% (inactive)
4 | Cn1cc(SCC(=O)NCC2CCCO2)c2ccccc21 (stereo unspecified) | 7.65% (inactive)
5 | O=Cc1ccc(-c2cccs2)s1 | -98.5% (inactive)
6 | COc1ccc(NC(=O)CCS(=O)(=O)c2ccc3c(c2)CCN3C(C)=O)cc1 | 6.17% (inactive)
7 | C=CCn1c(C)c(C(C)=O)c(N2CCN(C(c3ccccc3)c3ccccc3)CC2)nc1=S | -16.5% (inactive)
8 | O=C(N/N=C/c1cccs1)c1n[nH]c2c1CCCC2 | 10.9% (inactive)
9 | COc1cc2oc(=O)cc(-c3ccc(-c4ccc(N(C)C)cc4)cc3)c2c(OC)c1OC | 56.6% (inactive)
10 | COc1ccc(C=Cc2ccc3ccccc3n2)c(OC)c1 | 10.7% (inactive)
11 | COc1ccc(C(=O)NCCNc2nc3cc(C)c(C)cc3cc2C)cc1 | 14% (inactive)
12 | O=C(c1sc2cc([N+](=O)[O-])ccc2c1Cl)N1CCOCC1 | -12.8% (inactive)
13 | O=C(N/N=C/c1sc2ccccc2c1O)c1cccc2ccccc12 | -97.3% (inactive)
14 | COc1cccc(C(=O)CC(=O)C(=O)Nc2ccc(C)cc2Cl)c1 | 4.92% (inactive)
15 | COc1ccc(NC2=NCC(Cc3ccc(Br)cc3)S2)cc1 (stereo unspecified) | 57.7% (inactive)
16 | O=C(N/N=C/c1ccc(O)cc1O)c1ccc(CN2C(=O)c3cccc4cccc2c34)cc1 | -69.9% (inactive)
17 | O=C(O)c1ccc(C=NNC(=O)c2cccc3ccccc23)cc1 | -1.92% (inactive)
18 | O=c1oc2ccccc2c(O)c1/C=N/c1ccccn1 | -2.45% (inactive)
19 | Cc1nnc(NC(=O)CSc2nnc(Cc3cccn3C)n2CCc2ccccc2)s1 | -2.3% (inactive)
20 | COc1ccc(O)c(/C=N/NC(=O)c2ccc(OCc3cccc(Br)c3)cc2)c1 | 22.7% (inactive)
21 | Cc1cccc(/C=N/NC(=O)CNc2cccc3ccccc23)n1 | 3.88% (inactive)
22 | CCOc1ccc(OCc2cccc(C(=O)N3CCCC3)c2)cc1 | 31.9% (inactive)
23 | O=C(O)c1c2c(nc3ccccc13)/C(=C/c1ccc(O)cc1)CC2 | -0.558% (inactive)
24 | O=[N+]([O-])c1ccc(O)c(/C=N/Nc2ncnc3c2cnn3-c2ccccc2)c1 | 0.818% (inactive)

Row | SMILES | activity change, negative = inhibition
25 | COc1cccc(/C=N/Nc2ncnc(Cl)c2N)c1O | -99.6% (inactive)
26 | O=C(/C=C/Nc1cccc(C(F)(F)F)c1)C(F)(F)F | 9.44% (inactive)
27 | Cc1ccc(C(=O)Nc2ccc3ncccc3c2)cc1 | -2.36% (inactive)
28 | CSc1ccccc1OCc1cc(C(=O)N2CCC[C@H]2C(N)=O)no1 | 18.8% (inactive)
29 | Cc1nnc(SCC(=O)N2CCC(c3noc4ccc(F)cc34)CC2)s1 | -92.2% (inactive)
30 | NC(=O)c1sc2nc3c(c(-c4cccs4)c2c1N)CCCCC3 | -17.8% (inactive)
31 | S=C1SCN(Cc2ccccc2)CN1Cc1ccco1 | 12.6% (inactive)
32 | O=C1c2ccccc2C(O)N1Cc1ccccc1 (stereo unspecified) | 5.47% (inactive)
33 | Cc1[nH]n(-c2ccc(Br)cc2)c(=O)c1/C=N/NC(=O)c1ccccc1 | -87.3% (inactive)
34 | Cc1cc(C(=O)CSc2nnc(-c3cccs3)o2)c(C)n1-c1ccccc1 | -4.58% (inactive)
35 | CC1=C(C(=O)OCc2ccc3c(c2)OCO3)C(c2ccc(Cl)cc2)NC(=O)N1 (stereo unspecified) | -87.8% (inactive)
36 | CC(=O)Oc1ccc(C(=O)Nc2cccnc2)cc1 | -6.76% (inactive)
37 | O=C(O)c1cccc(Nc2ccnc(Nc3cccc(C(=O)O)c3)n2)c1 | -17.6% (inactive)
38 | O=C(CN1C(=O)c2ccccc2S1(=O)=O)Nc1ncc(Cl)cc1Cl | -4.81% (inactive)
39 | Oc1[nH]c2ccccc2c1N=Nc1c(F)c(F)c(Cl)c(F)c1F | -13% (inactive)
40 | CN(C)c1ccc(-c2nc3ccccc3n2C)cc1 | 12.4% (inactive)
41 | COc1ccc(C(=O)N=c2nc3ccccn3s2)cc1 | -14.4% (inactive)
42 | COc1ccc(C(Nc2ccccn2)c2oc(CO)cc(=O)c2O)cc1 (stereo unspecified) | -3.88% (inactive)
43 | C[C@@H]1CN([C@@H](C)CO)C(=O)c2cc(NC(=O)Nc3ccccc3)ccc2O[C@H]1CN(C)C(=O)Nc1cccc2ccccc12 | 27.7% (inactive)
44 | CCCC(=O)NC(c1ccc(C)cc1)c1ccc2cccnc2c1O (stereo unspecified) | -68.9% (inactive)
45 | CCC(=O)NC(c1ccc(C)cc1)c1ccc2cccnc2c1O (stereo unspecified) | -80.4% (inactive)
46 | CCCC(=O)NC(c1ccc(C(C)C)cc1)c1ccc2cccnc2c1O (stereo unspecified) | -83.8% (inactive)
47 | CCCCC(=O)NC(c1ccc(OC)c(OC)c1)c1ccc2cccnc2c1O (stereo unspecified) | -81.1% (inactive)
48 | COc1cccc(C2=CC(=O)C[C@H](c3ccc4c(c3)OCO4)C2)c1 | -1.55% (inactive)

Row | SMILES | activity change, negative = inhibition
49 | C[C@@H]1CN([C@@H](C)CO)S(=O)(=O)c2ccc(/C=C/c3ccccc3)cc2O[C@@H]1CN(C)Cc1ccc(C(=O)O)cc1 | 89.4% (inactive)
50 | CCCCCN=Cc1c(C)[nH]n(-c2nc3ccccc3s2)c1=O | -4.71% (inactive)
51 | O=C(OCc1nc2ccccc2s1)[C@@H]1CCCN1S(=O)(=O)c1ccccc1F | 17.3% (inactive)
52 | CCOc1ccc(N(C(C)C(=O)N2CCCCCC2)S(C)(=O)=O)cc1 (stereo unspecified) | -3.25% (inactive)
53 | CCSc1nnc(NC(=O)CSc2nnc(-c3c[nH]c4ccccc34)n2CC)s1 | 40.4% (inactive)
54 | O=C(/C=C1\NC2(CCCC2)Cc2ccccc21)C(=O)N/N=C/c1ccccc1O | -21.8% (inactive)
55 | CCSc1nc2ccc(OC)cc2cc1C#N | 5.68% (inactive)
56 | COC(=O)c1[nH]c2ccc(C)cc2c1NC(=O)NC1CCCCC1 | 13.7% (inactive)
57 | O=C(C1CCCCC1)N1CCN(c2ncccn2)CC1 | -7.76% (inactive)
58 | O=C1c2ccccc2C(=O)c2cc(N3CCCCC3)ccc21 | 5.87% (inactive)
59 | N/C(=N\OC(=O)c1ccccc1)c1ccccn1 | 6.51% (inactive)
60 | O=C(Nc1ccc(Cl)cc1)Nc1nnc(CSCc2ccc(Cl)cc2)s1 | -9.55% (inactive)
61 | Nc1ccn(C2CCCO2)c(=O)n1 (stereo unspecified) | 0.032% (inactive)
62 | COc1ccc(C(=O)Nc2nnc(SCC(=O)NC3CC3)s2)cc1 | 5.05% (inactive)
63 | CCOc1ccc(C(=O)Nc2nnc(SCC(=O)NCC3CCCO3)s2)cc1 (stereo unspecified) | 27.3% (inactive)
64 | CSc1nc(C)cc(C)c1C#N | 8.86% (inactive)
65 | COC(=O)[C@@]1(C)[C@H]2C(=O)N(Cc3ccccc3)C(=O)[C@H]2[C@H]2CN=C(SCc3ccc(Cl)cc3)N21 | -98.7% (inactive)
66 | Cc1cccc(NC(=O)c2cnc3ccccn3c2=O)c1 | -11.4% (inactive)
67 | COCCNC(=O)C1CCC(CNS(=O)(=O)c2ccccc2)CC1 (stereo unspecified) | -3% (inactive)
68 | NC(=S)NN=Cc1nccc2c(C(F)(F)C(F)(F)C(F)(F)F)cccc12 | -99.4% (inactive)
69 | NC(=S)NN=Cc1nccc2c(C(F)(F)F)cccc12 | -100% (inactive)
70 | O=C(Nc1ccccc1)c1cn2ccccc2n1 | -9.66% (inactive)
71 | COC(=O)CSc1ncnc2c1sc1nc3c(cc12)COC(C)(C)C3 | -2.11% (inactive)
